# JMJD2A Tudor: inhibitors of human JMJD2A Tudor domain | O75164 | AlphaScreen JMJD2A-Tudor / H3K4me3 peptide binding | Potency, µM (series often up to 114 µM), for inactives: top-dose activity change, negative = inhibition, most hits filed as inhibitors | 390,000 compounds, 4.4% hits | AID 504339; note: % is set by controls: 0 for no effect and ±100 for the full control effect; nearly all actives have a fitted effect of over 50% in size
# Sfp inh: Sfp phosphopantetheinyl transferase inhibition; Q9F4F7; Biochemical Sfp PPTase activity, qHTS; Potency, µM, inactives show largest response in the series, negative = inhibition, actives largely listed as inhibitors; 310,000 compounds, 3.5% hits;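 note: the enzyme is Sfp with the accession as filed and its product quenches rhodamine fluorescence; 0% = enzyme reaction without inhibitor and -100% = no enzyme wells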
#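 With Hepes-Na pH 7.6 buffer containing 10 mM MgCl2, Sfp (15 nM) modified BHQ-2-YbbR (12.5 uM) using rhodamine-CoA (5 uM). Two reads 30 minutes apart at 525/598 nm yielded each well's rate.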
# G9a inh: inhibitors of human histone lysine methyltransferase G9a; G9a H3K9 monomethylation, AlphaScreen, 2 h; Potency, µM (series often up to 102 µM), for inactives: at the highest dose activity, negative = inhibition, most hits filed as inhibitors; 350,000 compounds, 8.8% hits; AID 504332; note: % is set by controls: 0 for no effect and ±100 for the full control effect; nearly all actives have a fitted effect of over 75% in size
#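 Signal arises when biotinylated H3K9 peptide, once monomethylated, bridges streptavidin donor and antibody-captured acceptor beads. Enzyme at 20 nM was preincubated 15 min with test compounds; peptide 500 nM and SAM 20 uM then reacted for 2 h.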
# HP1b binding inh: blocks HP1-beta chromodomain binding to methylated histone tails; AlphaScreen HP1-beta / biotin-H3K9me3 peptide binding; Potency, µM (series often up to 114 µM), without a hit: at the top dose activity change, negative = inhibition, most hits filed as inhibitors; 390,000 compounds, 0.56% hits; AID 540317; note: nearly all actives have a fitted effect of over 70% in size
#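 AlphaScreen: HP1-beta (50 nM) preformed 30 min with biotin-H3(1-18)K9me3 peptide (50 nM) in PBS pH 7.4, 0.01% Tween-20. Compound added for 30 min at RT, then streptavidin donor/nickel chelate acceptor beads (10 ug/mL) for 30 min.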
# BAZ2B inh: blocks human BAZ2B; Q9UIF8; AlphaScreen BAZ2B-H3K14Ac peptide displacement; Potency, µM (titrated, usually from 114 µM), inactives show at the top dose activity change, negative = inhibition, usual class: inhibitors; 360,000 compounds, 4.4% hits; AID 504333; note: % is set by controls: 0 for no effect and ±100 for the full control effect; nearly all actives have a fitted effect of over 60% in size
#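 AlphaScreen displacement of biotin-H3(5-23)K14Ac peptide (50 nM final) from BAZ2B (50 nM final) in PBS pH 7.4, 0.01% Tween-20; complex preformed 30 min RT, then compounds (top 110 uM) 30 min RT, beads 20 min dark.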
# * hit, by the source's call; ? = inconclusive; / = no result given; [ ] = another dose, or the depositor's remark. Compounds with a hit are over-represented: about 12% of the library has one in this group of screens. Calls come from the whole dose curve; as a rule, active = well fitted curve in the direction sought with a large enough effect; inconclusive = small, poorly fitted or top-dose-only effect, or another doubt; inactive = no such curve, though single readings can be large; an effect the other way counts as inactive or inconclusive. Potency is the fitted concentration of half-maximal effect.
SMILES,JMJD2A Tudor,Sfp inh,G9a inh,HP1b binding inh,BAZ2B inh
O=C(O)c1cc2nc(-c3cccs3)cc(C(F)(F)F)n2n1,-33.6%,3.0%,70.8µM*,20.1%,50.1µM*
CCOC(=O)C1CCN(C(=O)/C(=C/c2ccccc2)NC(=O)c2ccccc2)CC1,-5.6%,-3.8%,7.8%,29.1%,-6.7%
CCCOc1cccc(C2/C(=C(/O)c3ccc(F)cc3)C(=O)C(=O)N2CCN(C)C)c1 (configuration not stated),79.4µM*,10.4%,?,-2.7%,-3.0%
CC(=O)CSc1ccc(-c2nc3ccccc3[nH]2)cn1,-3.2%,-4.9%,17.7%[0.501 µM],39.1%,7.6%
NC(=O)CC[C@@H]1NC(=O)[C@H](CO)NC(=O)c2cc([N+](=O)[O-])cc(I)c2NCCCC[C@@H](C(N)=O)NC(=O)[C@H](Cc2ccc(O)cc2)NC1=O,-31.7%,2.2%,?,6.9%,-36.0%
COc1cc([N+](=O)[O-])ccc1NC(=S)NNC(=O)c1ccc2c(c1)OCO2,50.1µM*,-14.7%,8.91µM*,?,?
CCNC(=S)N1CCc2cc(OC)c(OC)cc2C1COc1ccc(OC)cc1 (configuration not stated),?,12.1%,50.1µM*,4.4%,?
Cc1cc(C)c2c(-n3cccc3)c(C(=O)NCCCN3CCCCC3C)sc2n1 (configuration not stated),-20.2%,/,-39.9%[59 µM],31.8%,?
Cc1ccc2c(c1)c1c3n2CCN(C(=O)Cn2c(-c4ccccc4)noc2=O)C3CCC1 (configuration not stated),-34.5%,?,-11.0%,-3.8%,6.8%
CCc1ccc2oc(-c3ccc(C)c(NC(=O)c4cc([N+](=O)[O-])ccc4N4CCOCC4)c3)nc2c1,-17.9%,/,?,17.2%,-27.6%
O=C(NC1CC1)C1CCN(S(=O)(=O)c2cc(Cl)ccc2Cl)CC1,-2.1%,-19.5%,12.6µM*,26.2%,56.2µM*
O=C(Nc1ccccc1F)c1coc(=O)c(Br)c1,?,0.7%,10.3%[59 µM],4.5%,?
CCCCCCCCCCCCCCCCCCO,/,14.6%,46.6%[59 µM],/,/
O=S(=O)(Nc1nc2ccccc2nc1Nc1ccc2c(c1)OCO2)c1ccccc1,-11.4%,14.2%,39.8µM*,3.3%,-3.8%
Cc1csc(NC(=O)c2cnccn2)n1,7.94µM*,-12.7%,3.55µM*,-1.9%,?
Cc1ccccc1CNC(=O)Nc1ccc(Cl)cc1,-8.3%,15.5%,-4.6%,31.2%,-3.7%
CC(=O)N(C)c1ccc(N=Nc2c(C)[nH]n(-c3ccccc3)c2=O)cc1,?,-20.5%,35.5µM*,?,?
COc1ccc(N2CCN(Cc3cc4c(cc3Br)OCCO4)CC2)cc1,22.4µM*,-7.3%,28.2µM*,?,12.6µM*
CCCCCn1c(=O)[nH]c2cc(C(=O)Nc3cc(OC)cc(OC)c3)ccc2c1=O,-12.6%,/,2.1%[59 µM],18.1%,-0.8%
CCN(C(=O)c1ccc(N2CC3CC(C2)c2cccc(=O)n2C3)c(NC(=O)c2ccncc2)c1)c1cccc(C)c1 (configuration not stated),-9.3%,5.0%,6.4%,25.6%,-3.9%
O=C(NC(=S)Nc1ccc2c(c1)OCCO2)c1ccco1,?,1.9%,70.8µM*,-15.7%,?
COc1ccc(-n2c(=O)c3c4c(sc3n(Cc3cc(C)ccc3C)c2=O)CN(C(C)=O)CC4)c(OC)c1,?,/,-27.9%[59 µM],10.4%,?
COc1cccc(NC(=O)CSc2nccn2Cc2ccc3c(c2)OCO3)c1,?,/,-8.5%[59 µM],1.1%[57 µM],?
CCOC(Cn1c(SCc2cc(C(C)=O)ccc2OC)nc2ccccc2c1=O)OCC,0.7%,8.1%,18.8%,28.6%,2.0%
CC#C[C@]1(O)CC[C@H]2C3CCC4=CC(=O)CCC4=C3[C@@H](c3ccc(N(C)C)cc3)C[C@@]21C (some centres not stated),/,3.5%,2.82µM*,/,/
SMILES,JMJD2A Tudor,Sfp inh,G9a inh,HP1b binding inh,BAZ2B inh
O=C(Nc1cccc(C(F)(F)F)c1)c1cnn(-c2cccc(F)c2)c1C1CCNCC1,-22.0%,/,-14.1%[59 µM],6.3%,3.8%[57.1 µM]
CC1=NN(c2ccccc2)C(=O)C1C(=O)c1cc([N+](=O)[O-])cc([N+](=O)[O-])c1 (configuration not stated),-21.8%,13.7%,11.2µM*,29.9%,?
O=C(CCCSc1nnc(Nc2ccccc2F)s1)N1CCOCC1,-9.0%,10.7%,-27.2%,8.0%,-11.1%
COc1coc(/C=C/C(=O)O)cc1=O,-7.7%,5.7%,-36.3%,15.0%,-0.9%
Cc1ccc2c(c1)C(c1ccccc1)N(C(=O)CC(C)C)CC(=O)N2 (configuration not stated),-3.0%,-5.2%,-1.6%[0.501 µM],29.1%,-14.9%
COc1cc(/C=N/N2CCCCC2)cc([N+](=O)[O-])c1O,?,-2.2%,50.1µM*,-21.0%,44.7µM*
COc1ccc(CNCc2cn(-c3cccc(F)c3)nc2-c2ccc(C)o2)cc1,?,?,44.7µM*,-8.1%,?
Cc1ccccc1C(=O)Nc1nnc2n1CCS2,?,/,8.91µM*,9.0%[57 µM],?
CC(=O)Oc1ccc(N(C(C)=O)S(=O)(=O)c2cccs2)cc1,-1.3%,-7.1%,?,26.6%,33.5%
CCS(=O)(=O)c1ccc2c(c1)N(S(=O)(=O)c1ccc(C)cc1)CC(C(=O)O)O2 (configuration not stated),-7.2%,33.0%,?,52.5%,89.1µM*
CCc1nnc(NC(=O)C2CCN(C(=O)c3ccco3)CC2)s1,-12.7%,5.1%,?,-3.5%,-11.4%
COC(=O)CN(C)C(=O)c1ccccc1OC1CCN(S(C)(=O)=O)CC1,-12.3%,2.4%,/,24.3%,-7.3%
CNC(=O)/C(C#N)=C/c1c(N2CCN(c3ccc(OC)cc3)CC2)nc2c(C)cccn2c1=O,50.1µM*,-0.7%,0.7%[2.33 µM],?,39.8µM*
CCOc1ccc(-c2cccc(NS(=O)(=O)c3cc([N+](=O)[O-])ccc3Cl)c2)nn1,-35.9%,/,50.1µM*,-12.4%,?
Cc1ccc(S(=O)(=O)CCc2nnc(NC(=O)c3cnccn3)s2)cc1,?,2.4%,?,25.2%,-1.6%
COc1ccc(Cl)cc1NC(=O)C/C(C)=N/NC(=O)C(=O)NCc1ccccc1,-31.2%,11.4%,-19.8%,64.3%,-0.4%
CCOc1ccccc1C=NNC(=O)C(=O)NN=Cc1ccccc1OCC,-10.4%,/,/,30.4%,/
COc1ccc(-c2nc(CS(=O)CC(=O)NC3CCCC(C)C3C)c(C)o2)cc1OC (configuration not stated),-4.9%,-1.9%,56.2µM*,26.8%,-4.1%
Cc1ccc(C(=O)C2=C(O)C(=O)N(c3ncccn3)C2c2ccc(F)cc2)o1 (configuration not stated),-13.0%,8.8%,?,24.0%,?
O=C(OCC(=O)N1CCCCCC1)c1ccc(Cl)c(S(=O)(=O)N2CCCC2)c1,20µM*,-9.9%,6.8%,?,/
Oc1ccccc1/C=N/Nc1ccccc1,-31.9%,-3.7%,8.91µM*,22.0%,-35.9%
Cc1cc(C)nc(NS(=O)(=O)c2ccc(NC(=O)c3cc(-c4ccccc4)nc4ccccc34)cc2)n1,-28.6%,3.7%,?,9.7%,-34.0%
CN(C)c1ccc(-c2ccncc2)cc1,/,24.3%,8.1%[2.33 µM],/,3.7%
Cc1ccc(N=CNc2ccc(C)cc2C)c(C)c1,-9.3%,8.1%,20.4%,18.0%,-21.7%

# Source: PubChem (National Center for Advancing Translational Sciences (NCATS))
